We go through 24 compounds from PubChem BioAssay (Tox21).

Experiment [1] in a line: qHTS assay to identify small molecule antagonists of the estrogen related receptor (ERR) signaling pathway from Tox21 library - cell viability counter screen (AID 1224834). Note: nearly all actives have a fitted effect of over 30% in size. In a few lines:
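CellTiter-Fluor fluorescence, read after 30 min at 37 C, measures viability of ERR cells. Cells plated at 2,000/well and incubated 6 h before pin-tool compound addition, then exposed 17.5 hours at 37 C.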
For orientation: In qHTS, concentration-response curves come from the screen itself.

Experiment [2] addresses Luciferin 4-monooxygenase (Photinus pyralis) (UniProt P08659). The experiment in a line: qHTS assay to identify small molecule inhibitors of firefly luciferase (AID 1224835). Note: nearly all actives have a fitted effect of over 25% in size. Note: potency is the fitted concentration of half-maximal effect. In a few lines:
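Inhibition of purified Photinus luciferase is measured by luminescence. Substrate levels (D-luciferin, ATP) sit at their KM values. Each compound is tested in a concentration series.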

Experiment [3] in a line: qHTS assay to identify small molecule agonists of the constitutive androstane receptor (CAR) signaling pathway - cell viability counter screen (AID 1224836). Note: series mostly up to about 92 µM; nearly all actives have a fitted effect of over 45% in size. The procedure, abridged:
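Multiplexed viability check: HepG2-CYP2B6-hCAR cells, 15-point compound dosing, 0.75 uM PK11195 final, 23 h at 37 C, CellTiter-Fluor fluorescence.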

Experiment [4] in a line: qHTS assay to identify small molecule antagonists of the constitutive androstane receptor (CAR) signaling pathway - cell viability counter screen (AID 1224837). Note: series mostly up to about 92 µM; nearly all actives have a fitted effect of over 45% in size. In a few lines: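 Cytotoxicity counter-screen: CellTiter-Fluor fluorescence after 23 h compound exposure (15-point qHTS) in double-stable HepG2-CYP2B6-hCAR cells, with 50 nM CITCO added.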
In experiment [5] the target is Nuclear receptor subfamily 1 group I member 3 (Homo sapiens) (UniProt Q14994). Nature of the experiment: qHTS assay to identify small molecule antagonists of the constitutive androstane receptor (CAR) signaling pathway (AID 1224838).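 Note: HepG2 cells stably expressing hCAR with CYP2B6 luciferase reporter stimulated by CITCO; nearly all actives have a fitted effect of over 40% in size.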 In a few lines:
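Antagonism measured as luciferase signal (ONE-Glo, 30 min, room temperature) in CAR-stimulated cells: HepG2-CYP2B6-hCAR double-stable line exposed 24 hr at 37 C to compound in a 15-point series plus 50 nM CITCO.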

For experiment [6] the target is unchanged. The experiment in a line: qHTS assay to identify small molecule agonists of the constitutive androstane receptor (CAR) signaling pathway (AID 1224839). Note: nearly all actives have a fitted effect of over 15% in size. Note: potency is the fitted concentration of half-maximal effect. The procedure, abridged: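 Using human hepatoma HepG2 cells engineered with hCAR and a CYP2B6-2.2kb reporter, 15-concentration compound series were incubated 24 h alongside PK11195 at 0.75 uM final, with luminescence quantified afterwards.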

Experiment [7] in a line: qHTS assay to identify small molecule antagonists of the estrogen related receptor signaling pathway with the pleiotropic PPARgamma coactivator (PGC) from Tox21 10K library - cell viability counter screen (AID 1224840; active = well fitted cell-killing curve with a large enough effect in the repeat runs, not every such curve was filed as active; note: nearly all actives have a fitted effect of over 40% in size). In a few lines: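 Counter-screen for cytotoxicity: after 17.5 h compound exposure at 37 C, CellTiter-Fluor reagent added to PGC/ERR cells for 30 min and fluorescence read. Cells were seeded at 2,000 per well 6 h before dosing.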

The nature of experiment [8]: qHTS assay to identify small molecule antagonists of the estrogen related receptor signaling pathway with the pleiotropic PPARgamma coactivator (PGC) from Tox21 10K library (AID 1224841; call rule not given here; note: series mostly up to about 92 µM; actives are mostly falling curves and most rising ones were filed inactive; nearly all actives have a fitted effect of over 50% in size). The procedure, abridged: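 Luminescence (One-Glo, 30 min at room temperature) after 18 h compound treatment at 37 C of PGC/ERR reporter cells plated at 2,000 cells/well and settled 6 h beforehand.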

Experiment [9] in a line: qHTS assay to identify small molecule agonists of the estrogen related receptor signaling pathway with the pleiotropic PPARgamma coactivator (PGC) from Tox21 10K library (AID 1224842). Note: nearly all actives have a fitted effect of over 15% in size. The procedure, abridged: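 Luminescence from One-Glo (30 min, room temperature) measured after PGC/ERR cells had 18 h at 37 C with pinned compound (23 nL in DMSO). Cells had been seeded at 2,000 per well and pre-incubated 6 h.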

Experiment [10] can be described thus: qHTS assay to identify small molecule agonists of the estrogen related receptor signaling pathway with the pleiotropic PPARgamma coactivator (PGC) (AID 1224823). In a few lines:
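Luminescence readout (One-Glo, 30 min RT) from PGC/ERR cell line treated 18 h at 37 C with pin-tool-delivered DMSO compound solutions; cells plated 6 h before dosing. Quantitative HTS format.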

Where “and” joins values, the source holds several entries; their conditions need not be identical. Equal values may be shown once. Results filed as inconclusive are left out. The source holds several records for some structures; these can differ, active in one and inactive in another. Calls of active or inactive are those of the source. Unless noted, calls come from the whole dose curve; as a rule, active = well fitted curve in the direction sought with a large enough effect in the repeat runs; inconclusive = weak or mixed curves; inactive = no such curve, though single readings can be large; an effect the other way counts as inactive or inconclusive.

Nuclear receptor subfamily 1 group I member 3 (Homo sapiens), sequence (Q14994 whole entry, looked up): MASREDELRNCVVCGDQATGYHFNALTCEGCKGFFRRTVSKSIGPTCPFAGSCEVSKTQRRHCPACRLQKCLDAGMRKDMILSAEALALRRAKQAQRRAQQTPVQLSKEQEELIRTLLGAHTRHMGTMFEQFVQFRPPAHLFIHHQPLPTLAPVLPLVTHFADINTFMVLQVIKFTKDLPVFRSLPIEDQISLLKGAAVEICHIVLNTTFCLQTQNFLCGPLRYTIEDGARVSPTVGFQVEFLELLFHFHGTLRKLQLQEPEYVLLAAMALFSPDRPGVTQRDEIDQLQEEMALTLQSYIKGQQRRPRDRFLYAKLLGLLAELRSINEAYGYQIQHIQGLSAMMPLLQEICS
Luciferin 4-monooxygenase (Photinus pyralis), sequence (P08659 whole entry, looked up): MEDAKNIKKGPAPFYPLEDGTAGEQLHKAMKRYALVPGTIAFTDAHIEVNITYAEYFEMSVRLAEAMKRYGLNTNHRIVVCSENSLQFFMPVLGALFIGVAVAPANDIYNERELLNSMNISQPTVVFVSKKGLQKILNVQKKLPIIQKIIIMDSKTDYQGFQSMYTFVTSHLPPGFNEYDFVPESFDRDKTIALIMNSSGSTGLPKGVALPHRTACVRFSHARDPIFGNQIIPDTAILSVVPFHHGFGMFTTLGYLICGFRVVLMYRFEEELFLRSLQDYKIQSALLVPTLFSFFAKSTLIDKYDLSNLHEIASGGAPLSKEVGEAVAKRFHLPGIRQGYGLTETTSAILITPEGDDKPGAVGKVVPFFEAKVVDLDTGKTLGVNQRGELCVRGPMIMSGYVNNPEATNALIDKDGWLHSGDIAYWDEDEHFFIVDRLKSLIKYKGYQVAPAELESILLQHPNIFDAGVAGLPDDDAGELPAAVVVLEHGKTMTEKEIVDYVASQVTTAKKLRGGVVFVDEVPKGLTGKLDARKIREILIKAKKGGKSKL

For the compound `CCOCC(=O)O`, the Potency result in experiment [1], in experiment [2], in experiment [3], in [4], in experiment [6] and in experiment [7] was “inactive” throughout. In addition, the Potency entry in [8] is “inactive”. The outcome in experiment [5] and in experiment [9] was inactive.
As to `CCNc1ccccc1`, the Potency result in experiment [1], in experiment [3], in experiment [4], in experiment [6] and in [7] was “inactive” throughout. Besides, in experiment [2], the Potency was 28.8 µM (active) and inactive. Moreover, in [5], the compound was classed as inactive.
With `OCc1ccccc1`, the Potency result in [1], in [2], in [3], in experiment [4], in experiment [6] and in experiment [7] was “inactive” in each case. The Potency entry in [8] was “inactive”. Also, the outcome in experiment [5] and in [9] was inactive.
Turning to `CC(C)CC(=O)CC(C)CC(C)C` (stereo unspecified), the Potency entry in experiment [1], in experiment [2], in [3], in [4], in experiment [6] and in experiment [7] was “inactive” throughout. Besides, in experiment [8], the Potency result was “inactive”. Besides, the result in [5] and in experiment [9] was inactive.
In the case of `COc1ccc(N)c(C)c1`, the Potency result in experiment [1], in experiment [2], in experiment [3], in [4], in experiment [6] and in experiment [7] was “inactive” in each case. The result in experiment [5] was inactive.
On to `CC(C)CC(C)O` (stereo unspecified), for which the Potency result in [1], in [2], in experiment [3], in [4], in experiment [6] and in experiment [7] was “inactive” in each case. Moreover, the compound was classed as inactive in [5].
On to `CC(=O)OCCOC(C)=O`, for which the Potency result in [1], in experiment [2], in [3], in [4], in experiment [6] and in experiment [7] was “inactive” each time. Besides, the compound was called inactive in [5].
Turning to `C=Cc1ccc(C)cc1`, the Potency result in [1], in experiment [2], in experiment [3], in experiment [4], in experiment [6] and in experiment [7] was “inactive” throughout. In [5], the compound was classed as inactive.
Consider `O=c1[nH]cnc2[nH]ncc12`, for which the Potency result in experiment [1], in [2], in [3], in experiment [4], in [6] and in experiment [7] was “inactive” in each case. Further, in experiment [5], the result was inactive.
On to `CC(C)CCCCCCCOC(=O)CCCCC(=O)OCCCCCCCC(C)C`, for which the Potency entry in experiment [1], in [2], in experiment [3], in experiment [4], in experiment [6] and in [7] was “inactive” each time. Besides, the compound was called inactive in [5].
`CN(C)CCOC(=O)COc1ccc(Cl)cc1`: the outcome in experiment [10] and in [9] was inactive. The Potency entry in experiment [1], in experiment [2], in [3], in experiment [4], in experiment [7] and in experiment [8] was “inactive” in each case.
On to `CC(C)(C#N)c1cc(Cn2cncn2)cc(C(C)(C)C#N)c1`, for which the Potency result in experiment [1], in [2], in experiment [3], in [4], in [6] and in [7] was “inactive” each time. Moreover, in experiment [8], the Potency entry was “inactive”. Moreover, the compound was classed as inactive in experiment [5] and in [9].
On to `CC(C)(Oc1ccc(CCNC(=O)c2ccc(Cl)cc2)cc1)C(=O)O`, for which the compound was called inactive in experiment [10], in experiment [5] and in experiment [9]. Besides, the Potency result in experiment [1], in experiment [3], in experiment [4], in experiment [6], in [7] and in experiment [8] was “inactive” in each case. For the same compound, the Potency in experiment [2] was 35.6 µM (active).
With `COCCCN`, the Potency entry in experiment [1], in experiment [2], in [3], in experiment [4], in [6] and in experiment [7] was “inactive” throughout. In addition, the call in [5] was inactive.
For the compound `CCCCOC(=O)c1ccc(N)cc1`, the Potency entry in experiment [1], in experiment [3], in experiment [4] and in [7] was “inactive” each time. The Potency result in experiment [2] was “inactive and 34.7 µM (active)”; in experiment [6] it was 23.7 µM (active). Also, in experiment [5], the outcome was inactive.
Take `O=C(O)CCCCCCCCC(=O)O`: the Potency result in experiment [1], in [2], in experiment [3], in [4], in experiment [6] and in [7] was “inactive” each time. Moreover, the Potency entry in experiment [8] was “inactive”. In addition, the call in experiment [5] and in experiment [9] was inactive.
As to `CCCCCCCCCCN`, the Potency result in experiment [1], in experiment [2], in [3], in [4], in experiment [6] and in experiment [7] was “inactive” throughout. The compound was classed as inactive in experiment [5].
For the compound `CCNC(=S)NCC`, the Potency entry in [1], in experiment [2], in experiment [3], in [4], in experiment [6] and in [7] was “inactive” throughout. In addition, the outcome in experiment [5] was inactive.
As for `CCCCCCCCCCCC(=O)OC`, the Potency result in [1], in experiment [2], in experiment [3], in experiment [4], in experiment [6] and in experiment [7] was “inactive” in each case. The result in experiment [5] was inactive.
`COc1cc(OC)c(C(=O)CCCN2CCCC2)c(OC)c1`: the Potency entry in experiment [1], in experiment [2], in experiment [3], in experiment [4], in [6] and in [7] was “inactive” in each case. The outcome in experiment [5] was inactive.
For `c1ccc(Oc2ccccc2)cc1`, the Potency entry in experiment [1], in experiment [2], in experiment [3], in [4], in [6] and in experiment [7] was “inactive” in each case. For the same compound, the compound was classed as inactive in experiment [5].
For `O=C(O)Cn1c(=O)n(Cc2ccc(Br)cc2F)c(=O)c2ccc(Cl)cc21`, the Potency result in experiment [1], in experiment [2], in experiment [3], in experiment [4], in experiment [6] and in experiment [7] was “inactive” throughout. The Potency result in experiment [8] was “inactive”. The result in experiment [5] and in experiment [9] was inactive.
Take `NCCNCCN`: the Potency result in experiment [1], in experiment [2], in [3], in experiment [4], in experiment [6] and in [7] was “inactive” each time. Also, the Potency entry in experiment [8] was “inactive”. Further, the outcome in [5] and in experiment [9] was inactive.
Regarding `CCCCCCCO`, the Potency entry in experiment [1], in [2], in experiment [3], in [4], in experiment [6] and in experiment [7] was “inactive” throughout. Also, the outcome in [5] was inactive.
